Test results reported in PubChem BioAssay AID624002 (National Center for Advancing Translational Sciences (NCATS), 2012).
This is one part of the list. Inconclusive results are not listed. Unmarked numbers belong to inactive results. Active and inactive are the calls of the source. The call rests on the fitted dose curve; in most records, active means well fitted inhibition curve with a large enough effect; inconclusive means small, poorly fitted or top-dose-only effect; inactive means no such curve, though single readings can be large or run the other way.

target: Isocitrate dehydrogenase [NADP] cytoplasmic (Homo sapiens) (UniProt O75874); experiment: qHTS for Inhibitors of mutant isocitrate dehydrogenase 1 (IDH1): Confirmation of Cherrypicks; conditions: IDH1 R132H enzyme, NADPH diaphorase/resazurin fluorescence; series mostly up to 76.6 µM; activity change, negative = inhibition: at the top concentration; further: nearly all actives have a fitted effect of over 50% in size
Sequence (O75874 whole entry R132H, stated change not applied): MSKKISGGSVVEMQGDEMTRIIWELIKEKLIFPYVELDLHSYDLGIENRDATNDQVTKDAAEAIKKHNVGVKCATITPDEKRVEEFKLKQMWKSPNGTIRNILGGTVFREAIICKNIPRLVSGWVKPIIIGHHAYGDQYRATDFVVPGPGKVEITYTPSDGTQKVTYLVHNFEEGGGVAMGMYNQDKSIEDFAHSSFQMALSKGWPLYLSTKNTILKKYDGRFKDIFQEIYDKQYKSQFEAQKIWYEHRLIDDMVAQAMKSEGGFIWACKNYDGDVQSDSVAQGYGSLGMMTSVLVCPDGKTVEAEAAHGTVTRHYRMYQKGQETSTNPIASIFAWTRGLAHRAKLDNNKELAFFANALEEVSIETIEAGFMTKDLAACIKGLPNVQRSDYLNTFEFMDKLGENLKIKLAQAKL
Description: Malignant glioblastomas (WHO grade IV), including primary and secondary glioblastomas, are among the most lethal with a median survival of one year, and unfortunately they are also the most prevalent type of brain tumors. By and large the standard of care of gliomas remains the use of the oral alkylating agent temozolomide and radiotherapy following surgical tumor resection. There is an urgent unmet medical need for novel therapeutics for gliomas. IDH mutations occur in up to 70% of grade II-IV secondary glioblastomas, and IDH1 R132H is the most prevalent mutation. […] Wild-type IDH1 catalyzes the conversion of isocitrate to -ketoglutarate with the concomitant reduction of NADP+ to NADPH. In contrast, IDH1 R132H catalyzes the conversion of -ketoglutarate to 2-hydroxyglutarate (2-HG) with the concomitant oxidation of NADPH to NADP+ [5]. Recently, a second significant advancement for the field was the finding that IDH is an oncogene, and that its metabolic product 2-HG may contribute to the pathogenesis of IDH-mutated cancers. […] Although this link to cancer is tantalizing, the direct evidence of how 2-HG drives pathogenesis of gliomas and AML remains a subject of further research. The goal of this screen is to find small-molecule inhibitors of IDH1 R132H using a biochemical assay that measures substrate NADPH consumption through the use of a diaphorase/resazurin-coupled system. Inhibition of the IDH1 R132H enzymatic reaction leads to an increase in the amount of NADPH relative to a DMSO control and a concomitant increase in the fluorescence of the diaphorase/resazurin enzyme product resorufin at 590 nm. Compounds were screened as a concentration-titration series that ranged from 76 microM to 0.15 uM. NIH Molecular Libraries Probe Production Network [MLPCN] NIH Chemical Genomics Center [NCGC] MLSCN Grant: R03 DA032129 PI Name: Dr. Lenny Dang
Enzyme buffer was dispensed into black, solid 1536-well plates at 3 microL/well in 20 mM Tris buffer, pH 7.5, containing final concentrations of 10 mM MgCl2, 20 mM NaCl, 0.001% Tween20, 0.05% BSA, 2 mM beta-ME and 5.2 nM IDH1 R132H. Then, 23 nL of compounds or DMSO were delivered to each well using a pin tool. The inherent compound fluorescence was measured at this point at 590 nm on a ViewLux plate reader (Ex 525, Em 598, bodipy filter). The substrate buffer (3 uL; 20 mM Tris buffer, pH 7.5, containing final concentrations of 10 mM MgCl2, 20 mM NaCl, 0.001% Tween20, 0.05% BSA, 0.008 mM NADPH, and 1 mM a-ketoglutarate) was added to start the enzymatic reaction, and the plate was briefly spun at 270xg. After the reaction was allowed to progress for 80 minutes at room temperature, the remaining NADPH was detected with the diaphorase/resazurin-coupled system. Three microL of detection buffer (20 mM Tris buffer, pH 7.5, containing final concentrations of 10 mM MgCl2, 20 mM NaCl, 0.001% Tween20, 0.05% BSA, 0.53 uM diaphorase and 0.012 mM resazurin) was added, and after 5 minutes the fluorescence at 590 nm was measured on an Envision plate reader (Ex 544, Em 590, bodipy filter, 10 flashes). The %Activity was determined from the corrected fluorescence values. As no specific IDH1 R132H inhibitors have been identified in the literature, 1x (5.2 nM) and 0x IDH1 R132H enzyme controls (untreated) were included to normalize % Activity of identified inhibitors; 0x enzyme values corresponded to 100 % Activity (full inhibition), while 1x IDH1 R132H enzyme values were used to normalize 0 %A ctivity (no inhibition). Concentration-response curves were fitted to the signals arising from the resulting fluorescence. The concentration-response curves were then classified based on curve quality (r2), response magnitude and degree of measured activity, and compounds were subsequently categorized based on their curve class. […] Keywords: Isocitrate dehydrogenase, IDH1, IDH1 R132H, 2-HG, 2-hydroxyglutarate, AML, glioma, MLSMR, MLPCN, NIH Roadmap, qHTS, NCGC
Potency means the concentration at half of the fitted maximal effect.

Question: `Cc1ccc2nc(N3C(=O)C(O)=C(C(=O)c4ccco4)C3c3cccc(O)c3)sc2c1` (centres undefined) was tested. Which Potency did it give?
Answer: 28.2 µM (active)

Question: How did the Potency turn out when `COC(=O)c1cccc(N(C(=O)c2ccco2)C(C(=O)NC2CCCC2)c2ccco2)c1` (centres undefined) was run?
Answer: 22.4 µM (active)

Question: For `CC(C)Nc1nc(N(c2ccccc2)c2ccccc2)nc(-n2ccnc2)n1`, which Potency is on record?
Answer: 39.8 µM (active)

Question: Which Potency does the source give for `Cc1cccc(N(C(=O)Cc2cccs2)C(C(=O)NC2CCCC2)c2ccsc2)c1` (centres undefined) here?
Answer: 3.55 µM (active)

Question: `COc1cc(/C=C2/C(=O)ON=C2C)ccc1OCc1ccccc1F` was tested. Which Potency did it give?
Answer: 44.7 µM (active)

Question: Which Potency does the source give for `CCCNc1ncnc2c1c(-c1ccccc1)cn2-c1ccc(OCC)cc1` here?
Answer: 11.2 µM (active)

Question: With `Cc1ccc(-c2nn(-c3ccccc3)cc2/C=C2\SC(=S)N(CCCCCC(=O)O)C2=O)o1` as the compound, how does the Potency read?
Answer: 22.4 µM (active)

Question: Which Potency does the source give for `COc1ccc(/C=N/Nc2cc(N3CCOCC3)nc(C)n2)c(OC)c1` here?
Answer: 15.8 µM (active)

Question: Which Potency does the source give for `COc1cc(/C=C2/SC(=S)N(Cc3ccccc3)C2=O)cc(OC)c1O` here?
Answer: 39.8 µM (active)

Question: For `Cc1nc(C)c(C(=O)N(c2ccc(C)c(C)c2)C(C(=O)NCc2ccco2)c2ccccc2)s1` (centres undefined), which Potency is on record?
Answer: 17.8 µM (active)

Question: `Cn1c(COc2ccc(Cl)cc2)nc2ccccc2c1=O` was tested. Which “activity change, negative = inhibition” value did it give?
Answer: -16.1%

Question: For `CCCCC(=O)NC(c1ccc(OC)c(OC)c1)c1ccc2cccnc2c1O` (centres undefined), which “activity change, negative = inhibition” value is on record?
Answer: -18.7%

Question: How did the Potency turn out when `CCOC(=O)c1oc2c(CN3CCN(CCO)CC3)c(O)c(CC)cc2c(=O)c1-c1nc2ccccc2s1` was run?
Answer: 22.4 µM (active)

Question: With `O=C1c2cccc3cccc(c23)C(=O)N1CCCCCc1n[nH]c(=S)o1` as the compound, how does the Potency read?
Answer: 39.8 µM (active)

Question: How did the Potency turn out when `O=C(NC(Nc1nc2ccc([N+](=O)[O-])cc2s1)(C(F)(F)F)C(F)(F)F)c1ccccc1` was run?
Answer: 3.55 µM (active)

Question: `N#CC1=C(N)C(C#N)(C#N)[C@H](c2ccsc2)[C@H]2COCC=C12` was tested. Which Potency did it give?
Answer: 44.7 µM (active)

Question: For `Cc1nc(-c2ccc(Cl)cc2)sc1C(=O)CBr`, which Potency is on record?
Answer: 44.7 µM (active)

Question: Which Potency does the source give for `COc1ccc(Cl)cc1-n1c(=S)sc2c(=O)n(-c3ccc(F)cc3)c(SCC(=O)O)nc21` here?
Answer: 7.94 µM (active)

Question: How did the Potency turn out when `COc1ccc(/C=C2/SC(=O)N(CCCCCC(=O)Nc3ccccc3C(=O)O)C2=S)cc1` was run?
Answer: 39.8 µM (active)

Question: With `COc1cc2c(-c3ccc4c(c3)OCO4)c(-c3ccsc3)oc(=O)c2cc1OC` as the compound, how does the Potency read?
Answer: 6.31 µM (active)

Question: How did the Potency turn out when `CCC(C)(C)NC(=O)C(c1cccn1C)N(Cc1ccc(C)cc1)C(=O)Cn1nnc2ccccc21` (centres undefined) was run?
Answer: 25.1 µM (active)

Question: For `CCOC(=O)c1ccc(N2C(=O)c3n[nH]c(-c4ccco4)c3C2c2ccc(O)cc2)cc1` (centres undefined), which Potency is on record?
Answer: 39.8 µM (active)

Question: Which Potency does the source give for `COC(=O)c1ccc(-c2c(-c3ccccc3)ncc3cc(OC)c(OC)cc23)cc1` here?
Answer: 12.6 µM (active)

Question: Which Potency does the source give for `C(=N/Nc1cc(N2CCOCC2)nc(N2CCOCC2)n1)/c1ccccc1` here?
Answer: 39.8 µM (active)

Question: With `CCCCOc1ccc(CN2C(=O)C(=O)c3cc(Br)cc(C)c32)cc1OC` as the compound, how does the Potency read?
Answer: 22.4 µM (active)

Question: Which Potency does the source give for `CCCc1[nH]nc2c1C(c1ccc(OC)c(Cn3nc(C)c(Br)c3C)c1)C(C#N)=C(N)O2` (centres undefined) here?
Answer: 31.6 µM (active)

Question: How did the Potency turn out when `COc1ccc(C(CCN(Cc2ccc(OC)c(OC)c2)C(=O)CCl)c2ccccc2)cc1` (centres undefined) was run?
Answer: 15.8 µM (active)

Question: With `CCCOc1ccc(C2c3c(-c4ccccc4O)n[nH]c3C(=O)N2Cc2cccnc2)cc1` (centres undefined) as the compound, how does the Potency read?
Answer: 14.1 µM (active)

Question: With `CCCc1nc2c(c(=O)c3ccccc3n2C)c(=O)n1C1CCCCCC1` as the compound, how does the Potency read?
Answer: 8.91 µM (active)
